Screens as filed in PubChem BioAssay.
Rab9 prom act = activators of Rab9 promoter | 2.8% of 320,000 active | Huh7 Rab9 promoter-luciferase reporter, luminescence, 24 h | Potency, µM (doses to about 9.22 µM), for inactives: at the highest dose activation, negative = inhibition, hits mostly activators; also: % of control where 0% means no effect; nearly all actives have a fitted effect of over 60% in size
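Quantitative HTS format; Huh7 Rab9-luciferase reporter cells (1500/well) receive compound 2 h post-plating, incubate 24 h at 37 °C, then get luciferase reagent for 10 min before luminescence reading.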
SMN2 splice up = SMN2 splice variant enhancement; 2.8% of 210,000 active; HEK293 SMN2-luciferase splicing reporter, luminescence, 30-36 h; Potency, µM (top dose mostly 46.1 µM), without a hit: at the top dose activity change, positive = activation, hits mostly activators; also: % of control where 0% means no effect; nearly all actives have a fitted effect of over 55% in size
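qHTS luciferase splicing reporter: luminescence rises when SMN2 exon 7 is included in transfected HEK293 cells. Compound exposure lasted 30-36 h at 37C, with 4.5 mM final sodium butyrate as control, followed by a ONE-Glo read.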
Luc counter = blocks Kinase-Glo luciferase, a counter-screen artifact. Q27757. Kinase-Glo luciferase, ATP luminescence, 8 min. Potency, µM (highest dose often 38.3 µM), for the others: at the highest dose activity change, negative = inhibition, usual class: inhibitors. 0.28% of 200,000 active. AID 1379; also: % is scaled to controls: 0 for no effect and ±100 for the full control effect; nearly all actives have a fitted effect of over 60% in size
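Luminescence was the read-out, taken after 8-minute incubation at ambient temperature. Luciferase turned over luciferin with 10 uM ATP in imidazole pH 7.2 buffer containing KCl, MgCl2, Tween 20 and BSA.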
FLuc counter = counter-screen for miR-21 project: firefly luciferase inhibitors or activators | P08659 | purified FLuc, Km substrates, luminescence inhibition | Potency, µM (doses to about 57.5 µM), inactives show top-dose activity change, negative = inhibition, actives largely listed as inhibitors | 6.9% of 360,000 active;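 also: plate controls were vehicle for no effect and reference inhibitor for full effect; nearly all actives have a fitted effect of over 55% in size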
Target sequence (P08659 whole entry, looked up): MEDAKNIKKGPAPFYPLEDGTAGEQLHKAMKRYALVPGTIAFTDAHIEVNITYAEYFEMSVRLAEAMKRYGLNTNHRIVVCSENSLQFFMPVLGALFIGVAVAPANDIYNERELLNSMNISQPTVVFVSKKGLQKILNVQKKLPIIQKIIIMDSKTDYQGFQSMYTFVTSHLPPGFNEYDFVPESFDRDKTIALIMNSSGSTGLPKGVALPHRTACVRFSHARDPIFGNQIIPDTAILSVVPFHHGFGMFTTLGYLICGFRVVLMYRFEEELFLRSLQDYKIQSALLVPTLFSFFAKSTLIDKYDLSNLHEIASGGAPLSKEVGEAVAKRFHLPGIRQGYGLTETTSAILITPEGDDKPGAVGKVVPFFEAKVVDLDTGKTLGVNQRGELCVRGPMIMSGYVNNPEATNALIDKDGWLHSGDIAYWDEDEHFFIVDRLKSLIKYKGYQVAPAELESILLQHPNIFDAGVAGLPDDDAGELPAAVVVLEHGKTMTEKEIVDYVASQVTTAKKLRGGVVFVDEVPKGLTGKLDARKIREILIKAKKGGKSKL
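Purified P. pyralis luciferase, 10 nM final, with Km-level 10 uM D-luciferin and 10 uM ATP in 50 mM Tris acetate pH 7.5, 10 mM Mg acetate, 0.01% Tween-20, 0.05% BSA; 6-point qHTS titration about 60 µM downward; luminescence read.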
ELG1 genotox = induces genotoxicity in HEK293T cells with luciferase-tagged ELG1; HEK293T ELG1-luciferase reporter, luminescence, 16 h; Potency, µM (top dose mostly 46 µM), for inactives: at the top dose activity change, positive = activation, usual class: activators; 1.3% of 330,000 active; also: % of control where 0% means no effect; nearly all actives have a fitted effect of over 60% in size
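Cells (2,000/well) expressing the ELG1-luciferase fusion are dosed by pin tool and kept 16 hr at 37 °C, 5% CO2. Signal comes from ONE-Glo luciferase reagent after 30 min at room temperature.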
NPC1 prom act = NPC1 promoter activation; Potency, µM (highest dose often 9.22 µM), for inactives: at the top dose activation, hits mostly activators; AID 485313; 2.4% of 320,000 active; Huh7 NPC1 promoter luciferase reporter, 24 h; also: % of control where 0% means no effect; nearly all actives have a fitted effect of over 60% in size
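Huh7 reporter cells (NPC1 promoter driving luciferase) are dosed with compound for 24 h at 37 °C, 5% CO2; luciferase detection reagent is then added and luminescence measured after 10 min at ambient temperature.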
Starred values were filed as active, the others as inactive; ? = inconclusive; · = no result shown; [ ] = dose if it differs, or a comment. An excerpt weighted towards active compounds, which were near 7.5% of everything screened. Calls follow the shape of the dose curve; as a rule, active = well fitted curve in the direction sought with a large enough effect; inconclusive = small, poorly fitted or top-dose-only effect, or another doubt; inactive = no such curve, though single readings can be large; an effect the other way counts as inactive or inconclusive. Potency is read from the fitted curve at half-maximal effect.

SMILES	Rab9 prom act	SMN2 splice up	Luc counter	FLuc counter	ELG1 genotox	NPC1 prom act
Nc1c(C(=O)c2ccc(Cl)cc2)sc2nsc(SCCN3CCOCC3)c12	-4%	·	·	-10%	-7%	11%
COc1ccc(C)c2sc(N(Cc3cccnc3)C(C)=O)nc12	·	·	·	-1%	·	·
CCCN(CCC)CCCNC(=O)Cn1cnc2onc(-c3ccc(F)cc3)c2c1=O	·	·	·	-1%	·	·
COc1cc2c(cc1OC)C(/C=C/c1ccc(OC)c(OC)c1OC)=NCC2	·	-7%	-3%	·	·	·
Cc1cccnc1NC(=O)CNC(=O)c1cccs1	-5%	·	·	1%	0%	-3%
CCS(=O)(=O)Nc1ccc(-c2cn3c(C)csc3n2)cc1	·	·	·	19µM*	·	·
N#Cc1c(/N=C/C=C/c2ccccc2)sc2c1CCCC2	?	-11%	-3%	6.7µM*	6%	23%
CCOC(=O)c1c(C)oc2c1c1c(c3ccccc32)OCN(CCCC(=O)O)C1	?	·	·	19µM*	?	?
CCN(CC)C(=O)c1sc2c(c1C)c(=O)n(Cc1ccccc1)c(=O)n2CC(=O)Nc1ccc(OC)cc1	·	·	·	0%	·	·
O=C(c1ccco1)N(Cc1cccs1)c1ccc(F)cc1	·	·	·	-20%	·	·
COc1ccc(C2(C)NC(=O)N(CC(=O)NC3CC3)C2=O)cc1 (stereo not drawn)	·	·	·	·	1%	·
Cc1sc(NC(=O)c2cccs2)c(C(N)=O)c1C	?	10µM*	-13%	11µM*	?	18%
Cc1onc(-c2ccccc2Cl)c1C(=O)Nc1nnc(C(C)C)s1	-2%	8%	-2%	3%	-1%	-1%
COc1cc2ccccc2cc1C(=O)Nc1ccc(N2CCN(C)CC2)cc1	3.5µM*	50%	-2%	4.8µM*	14µM*	?
CCN(CC)c1ccc(/C=C(/C#N)c2nc3ccccc3[nH]2)c(OC(C)C)c1	?	-65%	-4%	2.7µM*	17%	21%
Cc1cccc(NC(=O)c2sc3nc(N)c(C#N)cc3c2N)c1	2.5µM*	16µM*	1%	9.5µM*	?	2.8µM*
COc1cccc(CNC(=O)c2cc3c(s2)-c2c(C)cccc2OC3)c1	·	-29%	·	-11%	·	·
COc1ccc(-c2cc(C)nc(SCc3cccc(C(=O)O)c3)n2)cc1	-4%	16%	1%	?	6%	-1%
CCc1cccc(NC(=O)CN2Cc3ccccc3C2=O)c1	·	·	·	-3%	·	·
COc1cc2c(cc1OC)C(c1cc(OC)c(O)c(OC)c1)CC(=O)N2 (stereo not drawn)	·	13%	·	-1%	·	·
O=C(Nc1ccc2oc(-c3ccccc3)nc2c1)C1CCCO1 (stereo not drawn)	2.8µM*	11µM*	-8%	7.6µM*	18µM*	2.2µM*
O=C(C1CCN(S(=O)(=O)c2ccc(-n3cnnn3)cc2)CC1)N1CCCCC1	0%	·	·	1%	-7%	-1%
Nc1ccc(O)c2c(=O)cc(-c3ccccc3Cl)oc12	2.8µM*	11µM*	-3%[39.9 µM]	2.7µM*	?	2.8µM*
C(=C\c1nc2ccccc2[nH]1)/c1ccccc1	0.4µM*	0.28µM*	3.5µM*	0.3µM*	?	0.18µM*
Cc1ccc(/C=N\NC(=O)c2ccc3c(c2)OCO3)o1	?	·	·	24µM*	?	?
SMILES	Rab9 prom act	SMN2 splice up	Luc counter	FLuc counter	ELG1 genotox	NPC1 prom act
N#Cc1c(NC(=O)c2ccccc2)sc2c1CCC2	0.63µM*	2.2µM*	-6%	2.7µM*	2.9µM*	?
COCC(=O)Nc1c(C(=O)Nc2ccc3c(c2)OCO3)oc2ccccc12	3.2µM*	·	·	-6%	?	3.5µM*
O=C1c2cccc3c(O)ccc(c23)C(=O)N1c1ccc(Cl)cc1	0.79µM*	·	·	17µM*	6%	3.5µM*
COc1ccc(OCc2cc(C(=O)N(C)Cc3cc(C)no3)no2)c(Cl)c1	4µM*	·	·	6µM*	?	2.8µM*
CC(C)c1ccc(NC2CCCN(C(=O)c3cnsn3)C2)cc1 (stereo not drawn)	4%	·	·	-2%	-7%	-1%
Cc1cccc(Nc2c(-c3ccsc3)nc3nc(C)cc(C)n23)c1	·	-7%	·	1%	·	·
CNC(=O)C1CCC(Cn2c(=O)c3sccc3n(CC(=O)NCc3cccc(OC)c3)c2=O)CC1 (stereo not drawn)	·	·	·	-7%	·	·
COc1ccc(C2OC(=O)CC2C(=O)NCc2ccc(Cl)cc2)cc1OC (stereo not drawn)	?	?	1%	17µM*	?	?
CC(C)N(C)Cc1nnnn1CC(=O)N(C)Cc1cccc(Cl)c1	-3%	·	·	1%	0%	-2%
Cc1nn(-c2ccccc2)c(C)c1C(=O)OCC(=O)Nc1ccccc1	?	·	·	9.5µM*	11%	?
O=[N+]([O-])c1ccc2oc(-c3ccccc3)nc2c1	2.2µM*	16µM*	-13%	?	?	?
COC(=O)c1ccccc1NC(=O)COc1ccc(S(=O)(=O)NC(C)C)cc1	-7%	-5%	-1%	3%	-1%	-7%
Cc1cc(CNC(=O)c2cc(-c3ccccc3)nc3ccccc23)nn1C	-10%	6%	-2%	?	-12%	0%
CN(C)c1ccc(/C=N/NC(=O)CNC(=O)/C=C/c2ccccc2)cc1	?	·	·	2.4µM*	?	?
CCCCC/C=C\C[C@@H]1O[C@H]1C(O)/C=C\C/C=C\CCCC(=O)O (stereo partly drawn)	·	2%	1%	·	·	·
Fc1ccc(CNc2ncnc3c2cnn3-c2ccccc2)cc1	·	-17%	-3%	?	·	·
CC(=O)NNc1ncnc2ccccc12	0%	10%	-1%	-13%	1%	1%
C/C(=N\NC(=O)c1cccc(Cl)c1)c1cccc(NC(=O)c2ccco2)c1	0%	8%	0%	19µM*	-3%	-4%
COc1ccccc1CNC(=O)CS(=O)(=O)Cc1nc(-c2ccccc2C)oc1C	·	-2%	·	?	·	·
CCOC(=O)c1cnc2c(N=Nc3ccccc3)c(N)nn2c1N	1.1µM*	16µM*	-14%	0.95µM*	?	1.1µM*
CCCOc1ccc(NC(=O)C2CC(=O)N/C(=N/N=C(C)/C=C/c3ccc(N(C)C)cc3)S2)cc1 (stereo not drawn)	?	13µM*	0%	2.4µM*	14%	?
O=C(Nc1ccncc1)c1ccc2ccccc2c1	3.5µM*	·	-1%	17µM*	15%	?
Cc1cccc(-c2nc(-c3ccc4c(c3)[nH]c(=O)n4C)no2)c1	·	·	·	1%	·	·
